Compound activity from PubChem.
Compounds with a hit are over-represented: about 11% of the library has one in this group of screens.
FLuc inh: inhibitors of firefly (Photinus pyralis) luciferase; Potency, µM (doses to about 115 µM), usual class: inhibitors; P08659; purified P. pyralis luciferase, luminescence, biochemical; AID 1347043; hit rate 2.5% among 76,000; note: nearly all actives have a fitted effect of over 65% in size
Target sequence (P08659 whole entry, looked up): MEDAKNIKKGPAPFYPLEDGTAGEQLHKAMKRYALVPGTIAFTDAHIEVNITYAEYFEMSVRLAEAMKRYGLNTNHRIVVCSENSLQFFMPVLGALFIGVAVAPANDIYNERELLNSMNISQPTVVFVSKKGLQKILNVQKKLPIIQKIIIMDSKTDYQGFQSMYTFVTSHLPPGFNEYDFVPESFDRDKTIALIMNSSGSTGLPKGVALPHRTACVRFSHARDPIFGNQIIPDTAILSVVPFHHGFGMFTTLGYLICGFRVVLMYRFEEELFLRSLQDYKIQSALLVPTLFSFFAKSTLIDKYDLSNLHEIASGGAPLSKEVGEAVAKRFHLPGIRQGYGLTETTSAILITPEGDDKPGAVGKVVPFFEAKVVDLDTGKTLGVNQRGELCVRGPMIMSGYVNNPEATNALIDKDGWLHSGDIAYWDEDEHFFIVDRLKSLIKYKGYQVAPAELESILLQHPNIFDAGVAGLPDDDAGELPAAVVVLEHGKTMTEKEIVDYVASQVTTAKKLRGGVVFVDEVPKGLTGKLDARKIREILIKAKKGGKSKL
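Purified P. pyralis luciferase (10nM final) in 50mM Tris acetate pH 7.5, 10mM Mg acetate, 0.01% Tween-20, 0.05% BSA with 10uM D-luciferin and 10uM ATP. Compounds titrated qHTS. Luminescence imaged on CCD.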
NIH3T3 tox: kills NIH 3T3 cells; NIH 3T3 viability, CellTiter-Glo ATP luminescence, 48-72 h; Potency, µM (titrated, usually from 96.7 µM), hits mostly inhibitors; hit rate 4.3% among 94,000; AID 1345082; note: nearly all actives have a fitted effect of over 55% in size
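Cells were seeded at 400 per well, treated with pin-transferred compound, and kept 48 or 72 hr at 37 °C before CellTiter-Glo addition and luminescence imaging of cellular ATP.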
HEK293 tox: cytotoxic compounds in HEK 293 cells | HEK 293 viability, ATP luminescence (CellTiter-Glo), 48-72 h | Potency, µM (top dose mostly 115 µM), most hits filed as inhibitors | hit rate 6.6% among 94,000 | AID 1345083; note: nearly all actives have a fitted effect of over 60% in size
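Pintool-delivered compounds were incubated with HEK 293 cells (250 cells/well) at 37 degree Celsius for 48 or 72 hr. ATP-dependent luminescence (CellTiter-Glo) then reported remaining viable cells.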
hNpr1 antagonist: blocks ANP-stimulated signaling of human Npr1 receptor; HEK293 hNpr1 GloSensor cGMP, ANP-stimulated luminescence; Potency, µM (series often up to 46.3 µM), usual class: inhibitors; hit rate 1.6% among 76,000; AID 1347048; calls by dose curve; note: nearly all actives have a fitted effect of over 60% in size
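Compound pre-incubated 30 min at room temperature on GloSensor-loaded HEK293 cells stably carrying hNpr1 and the pGS-40F cGMP biosensor. Stimulation uses hNppA at 0.1 nM final; luminescence is taken at baseline and 20 min post-agonist.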
Each line names hits and unclear results; the compound was inactive in the other large screens; ! = not confirmed by another sample. Unless noted, calls come from the whole dose curve; as a rule, active = well fitted curve in the direction sought with a large enough effect; inconclusive = small, poorly fitted or top-dose-only effect, or another doubt; inactive = no such curve, though single readings can be large; an effect the other way counts as inactive or inconclusive.

Cc1cnc(CCNS(=O)(=O)c2cccc(F)c2)n1Cc1ccc(F)cc1	NIH3T3 tox inconclusive, HEK293 tox 40µM (no result: FLuc inh, hNpr1 antagonist)
Cc1cccc(NC(=O)c2ccc(CN3C(=O)NC4(CCOCC4)C3=O)cc2)c1	FLuc inh inconclusive, HEK293 tox inconclusive
CN(C)C(=O)c1ccc(-c2ncc3c(n2)OCCN(Cc2ccc(F)cc2F)C3=O)cc1	FLuc inh 44.7µM, HEK293 tox inconclusive
CC1Oc2ccc(NC(=O)c3ccc4c(c3)OCO4)cc2CN(Cc2ccccc2)C1=O (stereo unspecified)	NIH3T3 tox inconclusive, HEK293 tox 20µM, hNpr1 antagonist inconclusive
Cc1noc(C)c1C(=O)NC1CCCN(c2ccc3nnc(C4CC4)n3n2)C1 (stereo unspecified)	none (no result: FLuc inh, hNpr1 antagonist)
COc1ccccc1-c1ccc(CN2CCC(N[S+](=O)([O-])c3ccccc3)C2)cc1 (stereo unspecified)	NIH3T3 tox 32µM, HEK293 tox 35µM (no result: FLuc inh, hNpr1 antagonist)
O=C(OCc1ccccc1)N1CCC2(CC1)C(=O)NN=C2C1CC1	HEK293 tox 112µM
Cc1cc(=O)n(CC(=O)Nc2ccc(Br)cc2)c(N2CCOCC2)n1	NIH3T3 tox inconclusive
O=C(CC1C(=O)NCCN1Cc1cccc(Oc2ccccc2)c1)NCc1ccco1 (stereo unspecified)	NIH3T3 tox inconclusive, HEK293 tox 25µM
CCOc1ccccc1NC(=O)Cn1c(N(C)Cc2ccccc2)nc(C)cc1=O	NIH3T3 tox inconclusive, HEK293 tox 35.5µM
COc1ccc(-c2cc(-c3ccc(F)cc3OC)cn3cncc23)cc1	NIH3T3 tox inconclusive, HEK293 tox inconclusive
Cc1ccc(C2(O)CCN(C(=O)c3ccc4ncccc4c3)CC2)nc1	none
O=C1N(Cc2ccccn2)C[C@H]2CN(Cc3ccc(C(F)(F)F)cc3)CCN12	NIH3T3 tox inconclusive, HEK293 tox inconclusive, hNpr1 antagonist inconclusive
COc1ccc(NC(=O)c2cnc3n[nH]c(-c4ccc(OC)cc4C)c3n2)cc1	NIH3T3 tox 45µM, HEK293 tox inconclusive
OC[C@@H]1CNC[C@H]1C1CCN(Cc2cccc(C(F)(F)F)c2)CC1	NIH3T3 tox inconclusive, HEK293 tox 79µM
COc1cccc(C(=O)N2CCC(N3C[C@H](O)C[C@H]3C(=O)NCc3cc(F)cc(F)c3)CC2)c1	none
O=C(c1ccc2ncccc2c1)N1CCC2(CC1)Nc1ccccc1NC2=O	HEK293 tox 89µM
CC(=O)N1CCC(C2CCN(C(=O)c3cc(C)n(C)n3)C2)CC1 (stereo unspecified)	none (no result: FLuc inh, hNpr1 antagonist)
COC(=O)CNC(=O)c1cc(-c2ccccc2OC)c2cccn2n1	none (no result: FLuc inh, hNpr1 antagonist)
O=S(=O)(c1ccccc1F)N1CCC(CCc2nc(C3CCOCC3)no2)CC1	NIH3T3 tox inconclusive, HEK293 tox 45µM (no result: FLuc inh, hNpr1 antagonist)
CN(Cc1ccccc1)Cc1ccc(-c2ccccc2)cc1	HEK293 tox inconclusive
O=C(C1CCN(CC2CC2)CC1)N1CCC(c2nc3ncccc3[nH]2)CC1	none (no result: FLuc inh, hNpr1 antagonist)
COc1ccc2c(c1)OC[C@@H]1CN(CCC#N)C(=O)CCN(C(=O)c3ccc(F)cc3)[C@H]21	NIH3T3 tox inconclusive (no result: FLuc inh, hNpr1 antagonist)
CC1Oc2ccc(NC(=O)c3ccccc3)cc2CN(Cc2ccc(Cl)cc2)C1=O (stereo unspecified)	NIH3T3 tox inconclusive, HEK293 tox 8.9µM
O=C(c1ccccc1F)N1CCCC2(C1)C(=NC1CCCC1)NC(=O)N2c1cccnc1 (stereo unspecified)	none (no result: FLuc inh, hNpr1 antagonist)
COc1ccccc1Nc1ccnc(N2CCN(C(=O)c3ccccc3F)CC2)n1	NIH3T3 tox inconclusive, HEK293 tox 45µM (no result: FLuc inh, hNpr1 antagonist)
O=C(Nc1cccc(F)c1)C1CCCN(Cc2cccc(-c3ccc(F)cc3F)c2)C1 (stereo unspecified)	NIH3T3 tox 45µM, HEK293 tox 20µM (no result: FLuc inh, hNpr1 antagonist)
COc1cccc(-c2ccc(NC(=O)C3CCCN(C(=O)CC(F)(F)F)C3)cc2)c1 (stereo unspecified)	FLuc inh inconclusive, NIH3T3 tox inconclusive, HEK293 tox inconclusive, hNpr1 antagonist 15.8µM
CC(=O)Nc1ccc(S(=O)(=O)N[C@H]2C[C@@H](c3nc(C)no3)N(C)C2)cc1	none
CC(Cc1ccncc1)Nc1nccc(-c2cnn(-c3ccccc3F)c2)n1 (stereo unspecified)	FLuc inh inconclusive, NIH3T3 tox inconclusive, HEK293 tox 35µM
Cc1ccc(CNC(=O)c2ccc3c(c2)CN(C2CCC2)CCO3)cc1	none
COc1ccc(CC(=O)NC2CCCc3c2[nH]c2c(Cl)cccc32)cc1OC (stereo unspecified)	NIH3T3 tox 13µM, HEK293 tox 28µM, hNpr1 antagonist inconclusive
Cn1cc(-c2cccc(C(F)(F)F)c2)c2nc(CNc3ccccc3)cn2c1=O	NIH3T3 tox 25.1µM, HEK293 tox 50.1µM
CCc1ccc(CNC(=O)C2CCN(C(=O)c3ncn4c3COC(c3ccc(F)cc3)C4)CC2)cc1 (stereo unspecified)	FLuc inh inconclusive
COc1ccc(-c2cc(-c3cccc(C(N)=O)c3)cn3cncc23)cc1	NIH3T3 tox 40µM, HEK293 tox inconclusive
COc1ccc(-c2cc(N3CCCC(NC(=O)c4cccc(NC(C)=O)c4)C3)n[nH]2)cc1 (stereo unspecified)	FLuc inh 28.2µM, NIH3T3 tox inconclusive, HEK293 tox inconclusive
CC1Oc2ccc(NC(=O)c3ccc(Cl)cc3)cc2CN(C(C)C)C1=O (stereo unspecified)	NIH3T3 tox 40µM, HEK293 tox inconclusive, hNpr1 antagonist inconclusive
O=C(C1CC1)N1CCC2(CC1)CCN(Cc1cccs1)c1ccccc1O2	NIH3T3 tox inconclusive, HEK293 tox 35µM
CCC1=C(C(=O)OC)C(c2ccccc2OC)N2C(CC(=O)N3CCCC3)=CSC2=N1 (stereo unspecified)	none
CCC1=C(C(=O)OC)C(c2cccc(F)c2)N2C(CC(=O)NCC3CCCO3)=CSC2=N1 (stereo unspecified)	none
OC[C@@H]1CN(CC2CC2)C[C@H]1c1nc(-c2cccnc2)no1	FLuc inh inconclusive
COc1cccc(NC(=O)N2CCC(Cn3cc(C4CCCC4)nn3)CC2)c1	FLuc inh inconclusive, NIH3T3 tox inconclusive
N#Cc1cccc(CN2CCC(c3nc4ccc(F)cc4c(=O)[nH]3)CC2)c1	NIH3T3 tox inconclusive, HEK293 tox 22.4µM!
Cc1cc(S(=O)(=O)N[C@@H]2CCOC[C@H]2Oc2ccccn2)c(C)s1	none
COc1ccccc1Nc1ccnc(N2CCC(NC(=O)c3ccc(C)cc3)CC2)n1	NIH3T3 tox 40µM, HEK293 tox inconclusive (no result: FLuc inh, hNpr1 antagonist)
COC(=O)[C@@H]1Cc2c([nH]c3ccccc23)[C@H]2C[C@@H](NC3CC3)C[C@@H](c3ccc(F)cc3)N21	NIH3T3 tox 28µM, HEK293 tox 8.9µM, hNpr1 antagonist inconclusive
COc1ccc([C@H]2C[C@@H](O)[C@@H](O)[C@@H]2NCc2cccc(C(F)(F)F)c2)cc1	NIH3T3 tox inconclusive, HEK293 tox inconclusive
Cn1c(C(=O)N2CCc3c(n(CCOc4ccccc4)n(-c4ccccc4)c3=O)C2)cc2ccccc21	NIH3T3 tox inconclusive, HEK293 tox inconclusive
Cn1nc(C2CCCN2)c2c(C(=O)NCC(F)(F)F)cc(C3CC3)nc21 (stereo unspecified)	none (no result: FLuc inh, hNpr1 antagonist)
O=[S+]([O-])(NC1CCN(c2nc3ncccc3o2)CC1)c1cccc(C(F)(F)F)c1	NIH3T3 tox inconclusive, HEK293 tox inconclusive
